Test results reported in PubChem BioAssay AID1745853 (National Center for Advancing Translational Sciences (NCATS), 2022).
The whole screen tested about 25,000 compounds, of which about 970 (3.9%) were called active. Inconclusive results (about 8%) are left out. No rule for the calls is given here. For the sample, actives were picked, then their nearest neighbours and some compounds at random.

Columns and labels:
Test in all cases: Primary Screen for Target Class Profiling of Small Molecule Inhibitors of Methyltransferases
[1] = molecular target: Catechol O-methyltransferase (Homo sapiens) (UniProt P21964); settings: purified enzyme, MTase-Glo SAH luminescence; activity change, negative = inhibition: at 40 µM, stronger effect = lower value; outcome: 40 uM
Text: (§1) PI: Matthew D. Hall Ph.D. and Quinlin M. Hanson Ph.D.
(§2) National Center for Advancing Translational Sciences (NCATS)
(§3) National Institute of Health (NIH), Rockville, MD
(§4) Target class profiling (TCP) is a chemical biology approach amenable to investigating understudied biological targets. TCP is achieved by developing a generalizable assay platform and applying it to screen a curated set of compound libraries against representative members of a target class. Small molecule methyltransferases (SMMTase) are a subclass of methyltransferase that act on metabolites to modulate signaling pathways, metabolize xenobiotics, or balance the available methyl pool. We screened four curated libraries totaling 27,574 unique compounds against the SMMTases nicotinamide N-methyltransferase (NNMT), phenylethanolamine N-methyltransferase (PNMT), histamine N-methyltransferase (HNMT), glycine N-methyltransferase (GNMT), catechol O-methyltransferase (COMT), and guanidinoacetate N-methyltransferase (GAMT). The data generated by this TCP can be leveraged for informed tool molecule development. For example, in the associated publication we identified a chemotype of HNMT-selective inhibitors. Additionally, we identified a putative SMMTase-selective inhibitor with potential as a tool molecule for studying broader methyltransferase biology.
(§5) High-through put screening assays were developed at the National Center for Advancing Translational Science (NCATS) for the enzymes NNMT, PNMT, HNMT, GNMT, COMT, and GAMT. Enzymatic activity was measured as a function of SAM cofactor conversion using the MTase Glo kit (Promega) for all enzymes. All assays were performed in 1536-well format with substrates and SAM concentrations at KM values. Enzyme concentration and assay timing were optimized for 10-20% SAM conversion. Initial screening of 27,574 compounds was done as single-point assays using the highest compound concentration (40 uM). […] These compounds were replated in 11-point dose response and assayed against NNMT, PNMT, HNMT, GNMT, COMT, GAMT, and a counter-assay. The IC50 and efficacy (maximal response) values were determined for each dose-response curve. These values are also accounted for in the area under the curve (AUC) values.
(§6) PROTOCOL TABLE (as described by Inglese J, Shamu CE and Guy RK. 2007)
(§7) SEQUENCE No. (e.g., 1, 2, 3, etc.); […] (e.g., Cells, Incubation, Reagent, etc.); VALUE; DESCRIPTION.
(§8) 1; Reagent; 2 uL; SMMTase Enzyme (2x) in reaction buffer, columns 1- 48.
(§9) 2; Reagent; 1 uL; SAM (4x) in reaction buffer, columns 1-48.
(§10) 3; Controls; 23 nL; DMSO in column 4; sinefungin in DMSO (0 uM - 40 uM) in 7-point 1:2 dilution series (n = 2) in column 2.
(§11) 4; Compounds; 23 nL; Columns 5-48.
(§12) 5; Reagent; 1 uL; Substrate (4x) in reaction buffer, columns 2-48.
(§13) 6; Time; 20-30 min; Incubation.
(§14) 7; Reagent; 1 uL; MTase-Glo reagent (5X), columns 1-48.
(§15) 8; Time; 30 min; Incubation.
(§16) 9; Reagent; 5 uL; MTase-Glo Detection reagent, columns 1-48.
(§17) 10; Time; 30 min; Incubation, luminescence evolution.
(§18) 11; Detection; Luminescence; ViewLux uHTS Microplate Imager (PerkinElmer).
(§19) NOTES (numbers refer to Sequence numbers above)
(§20) 1, 2, 5. White Medium Binding Greiner 1536-well plates (Cat #789175-F, Greiner Bio-One, Monroe, NC); Reaction buffer: 50 mM Tris, pH 8.0, 3 mM MgCl2, 1 mM EDTA, 50 mM NaCl, 1 mM DTT, and 0.1 mg/mL BSA. Evaporation was prevented by covering assay plates with metal lids containing holes to allow gas diffusion.
(§21) 1. Six SMMTase were profiled: HNMT, GNMT, PNMT, COMT, NNMT, GAMT
(§22) 5. The corresponding substrate was used for each enzyme: HNMT - 5.3 uM Histamine; GNMT - >500 uM Glycine; PNMT - 16.2 uM Norephinephrine; COMT - 13.7 uM Norephinephrine; NNMT - 3.8 uM Nicotinamide; GAMT - 2.5 uM Guanidinoacetate.6, 8, 10. Room temperature
(§23) 6. Final reaction conditions: 10 nM COMT, 5 uM SAM, 15 uM norepinephrine, 50 mM Tris, pH 8.0, 3 mM MgCl2, 1 mM EDTA, 50 mM NaCl, 1 mM DTT, and 0.1 mg/mL BSA; refer to tables 2 and S1 for specific timing.
8. […]

[2] = molecular target: Glycine N-methyltransferase (Homo sapiens) (UniProt Q14749); settings: purified enzyme, MTase-Glo SAH luminescence; measured here: GNMT inhibition; at 40 µM; stronger effect = lower value
Text: as §1, §2, §3, §4, §5, §6, §7, §8, §9, §10, §11, §12, §13, §14, §15, §16, §17, §18, §19, §20, §21, §22, §23
8. […]

[3] = molecular target: Guanidinoacetate N-methyltransferase (Homo sapiens) (UniProt Q14353); settings: purified enzyme, MTase-Glo SAH luminescence; measured here: GAMT inhibition; at 40 µM; stronger effect = lower value
Text: as §1, §2, §3, §4, §5, §6, §7, §8, §9, §10, §11, §12, §13, §14, §15, §16, §17, §18, §19, §20, §21, §22, §23
8. […]

[4] = molecular target: Histamine N-methyltransferase (Homo sapiens) (UniProt P50135); settings: purified enzyme, MTase-Glo SAH luminescence; measured here: HNMT inhibition; at 40 µM; stronger effect = lower value
Text: as §1, §2, §3, §4, §5, §6, §7, §8, §9, §10, §11, §12, §13, §14, §15, §16, §17, §18, §19, §20, §21, §22, §23
8. […]

[5] = molecular target: Nicotinamide N-methyltransferase (Homo sapiens) (UniProt P40261); settings: purified enzyme, MTase-Glo SAH luminescence; measured here: NNMT inhibition; at 40 µM; stronger effect = lower value
Text: as §1, §2, §3, §4, §5, §6, §7, §8, §9, §10, §11, §12, §13, §14, §15, §16, §17, §18, §19, §20, §21, §22, §23
8. […]

[6] = molecular target: Phenylethanolamine N-methyltransferase (Homo sapiens) (UniProt P11086); settings: purified enzyme, MTase-Glo SAH luminescence; measured here: PNMT inhibition; at 40 µM; stronger effect = lower value
Text: as §1, §2, §3, §4, §5, §6, §7, §8, §9, §10, §11, §12, §13, §14, §15, §16, §17, §18, §19, §20, §21, §22, §23
8. […]
% is scaled to controls: 0 for no effect and ±100 for the full control effect.

Sequence of Catechol O-methyltransferase (Homo sapiens) (P21964 whole entry, looked up): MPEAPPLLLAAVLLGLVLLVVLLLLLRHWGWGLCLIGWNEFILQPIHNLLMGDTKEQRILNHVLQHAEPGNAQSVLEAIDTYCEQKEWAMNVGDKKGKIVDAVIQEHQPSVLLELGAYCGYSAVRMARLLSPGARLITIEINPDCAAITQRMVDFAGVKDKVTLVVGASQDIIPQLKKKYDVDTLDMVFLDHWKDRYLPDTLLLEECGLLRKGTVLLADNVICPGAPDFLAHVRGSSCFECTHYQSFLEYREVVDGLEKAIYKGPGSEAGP
Sequence of Nicotinamide N-methyltransferase (Homo sapiens) (P40261 whole entry, looked up): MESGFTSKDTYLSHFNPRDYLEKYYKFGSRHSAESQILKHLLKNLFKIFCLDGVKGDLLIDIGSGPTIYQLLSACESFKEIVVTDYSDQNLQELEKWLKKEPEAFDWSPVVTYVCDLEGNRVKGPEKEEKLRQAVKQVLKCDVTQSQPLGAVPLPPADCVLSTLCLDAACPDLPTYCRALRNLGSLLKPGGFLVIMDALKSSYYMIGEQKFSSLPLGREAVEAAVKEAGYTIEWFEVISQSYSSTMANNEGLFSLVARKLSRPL
Sequence of Phenylethanolamine N-methyltransferase (Homo sapiens) (P11086 whole entry, looked up): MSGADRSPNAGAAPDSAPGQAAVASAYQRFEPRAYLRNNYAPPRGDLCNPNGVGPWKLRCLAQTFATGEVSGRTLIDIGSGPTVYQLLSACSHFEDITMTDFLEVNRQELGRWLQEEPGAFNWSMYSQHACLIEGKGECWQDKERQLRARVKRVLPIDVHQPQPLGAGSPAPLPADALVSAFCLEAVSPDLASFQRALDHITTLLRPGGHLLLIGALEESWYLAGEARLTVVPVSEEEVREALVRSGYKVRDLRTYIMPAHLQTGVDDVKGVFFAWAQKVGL
Sequence of Histamine N-methyltransferase (Homo sapiens) (P50135 whole entry, looked up): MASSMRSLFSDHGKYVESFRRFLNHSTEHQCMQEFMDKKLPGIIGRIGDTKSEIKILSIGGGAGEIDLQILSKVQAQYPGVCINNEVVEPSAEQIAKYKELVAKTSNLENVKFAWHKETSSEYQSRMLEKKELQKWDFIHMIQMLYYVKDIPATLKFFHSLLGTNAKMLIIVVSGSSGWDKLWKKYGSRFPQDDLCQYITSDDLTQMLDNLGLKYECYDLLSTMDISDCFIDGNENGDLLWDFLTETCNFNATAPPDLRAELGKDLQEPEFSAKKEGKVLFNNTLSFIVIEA
Sequence of Glycine N-methyltransferase (Homo sapiens) (Q14749 whole entry, looked up): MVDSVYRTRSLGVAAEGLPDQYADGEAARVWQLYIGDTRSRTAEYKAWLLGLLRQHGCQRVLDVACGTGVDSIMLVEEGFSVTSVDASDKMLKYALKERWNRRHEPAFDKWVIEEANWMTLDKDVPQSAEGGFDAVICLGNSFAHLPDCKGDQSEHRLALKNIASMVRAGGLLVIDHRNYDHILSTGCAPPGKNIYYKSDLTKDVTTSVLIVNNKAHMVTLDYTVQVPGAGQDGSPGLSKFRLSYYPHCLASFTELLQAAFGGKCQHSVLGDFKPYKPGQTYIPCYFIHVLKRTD

| Compound | activity change, negative = inhibition [1] | activity change, negative = inhibition [2] | activity change, negative = inhibition [3] | activity change, negative = inhibition [4] | activity change, negative = inhibition [5] | activity change, negative = inhibition [6] |
| --- | --- | --- | --- | --- | --- | --- |
| COc1ccc(S(=O)(=O)N2CCCCC2c2n[nH]c(C)n2)cc1 (configuration not stated) | 12.4% (inactive) | 15.6% | 2.87% | 11.2% | 10.1% | 11.2% |
| COCCCn1c(=O)[nH]c2cccnc21 | -9.36% (inactive) | -5.17% | -6.2% | -1.12% | -14.7% | 9.39% |
| CCOc1ccc(CNC(=O)c2cc3n(n2)CC(C)(C(=O)NCc2ccc(F)cc2)N(C)C3=O)cc1OC (configuration not stated) | 1.84% (inactive) | 2.33% | -5.76% | -2.91% | 3.94% | 6.92% |
| C=Cc1ccc(Cn2nc3n(CC(C)C)c(=O)c4ccc(C(=O)NC(C)CC)cc4n3c2=O)cc1 (configuration not stated) | 2.79% (inactive) | 4.48% | 0% | 10.7% | -0.533% | 5.38% |
| COc1cc(NC(=O)CSc2nnc3n(CC(C)C)c(=O)c4ccccc4n23)cc(OC)c1 | 1.19% (inactive) | 0.652% | 4.16% | 4.88% | 0.518% | 1.8% |
| CCCCN1C(=O)c2cc(C(=O)NCc3cccc(OC)c3)nn2CC1(C)C(=O)NC1CCCC1 (configuration not stated) | 4.35% (inactive) | 5.79% | 1.34% | 1.56% | 5.98% | 5.6% |
| Cc1cnc(C2CCC2)n1C1CCN(C(=O)CCC2CCCC2)CC1 | -0.614% (active) | -2.95% | 3.19% | -52.2% | -10.2% | 12.5% |
| COc1cccc(-c2ccc(C(=O)NCCN[S+](=O)([O-])c3cccs3)cc2)c1 | 1.95% (inactive) | -8.51% | -1.67% | -4.59% | -5.98% | -13% |
| CCN(CC)CCCCNc1ncc2cc(-c3c(Cl)cccc3Cl)c(NC(=O)NC(C)(C)C)nc2n1 | -1.2% (active) | -7.18% | 10.6% | -54.9% | -20.4% | 0.23% |
| CC1CCCC(NC(=O)C2(C)Cn3c(nc4ccccc43)C(=O)N2Cc2ccc(Cl)cc2)C1C (configuration not stated) | 1.59% (inactive) | -0.93% | 1.75% | 0.57% | 2.43% | -2.27% |
| COc1ccccc1CN1C(=O)c2cc3sccc3n2CC1(C)C(=O)NC1CCCC(C)C1C (configuration not stated) | 4.18% (inactive) | 1.88% | 0% | 3.67% | -3.12% | 1.29% |
| Oc1cc2c(cc1O)CN(C(=S)NCCc1ccc(Cl)cc1)CCC2 | 143% (active) | -83% | 4.04% | -4.18% | -9.24% | 0.975% |
| CC(C)Cn1c(=O)c2ccccc2n2c(=O)n(Cc3ccccc3)nc12 | 2.82% (inactive) | -1.72% | 0% | 6.83% | -9.64% | 0.863% |
| Cc1cc2c(cc1S(=O)(=O)NCc1ccc3c(c1)OCO3)n(C)c(=O)n2C | 13.6% (inactive) | 12.8% | 1.49% | 9.41% | 2.71% | 6.83% |
| O=C(c1coc(CN2CCN(C/C=C/c3ccccc3)CC2)n1)N1CCC[C@H]1CO | 1.4% (inactive) | -0.744% | 2.52% | 0.892% | -2.33% | 15.6% |
| CCNc1ccnc(N2C[C@H]3CN(C(=O)N(C)C)C[C@@]3(C(=O)O)C2)n1 | 1.84% (inactive) | 0.021% | 1.18% | 0.65% | 1.12% | -1% |
| CCn1cc(S(=O)(=O)N2CCC(C3CCN(C(=O)NC)CC3)C2)cn1 (configuration not stated) | -3.73% (inactive) | -4.19% | -5.14% | -1.51% | -10.1% | 9.89% |
| CCCN1C(=O)c2cc(C(=O)NCc3cc(Br)ccc3OC)nn2CC1(C)C(=O)NC1CCCC1 (configuration not stated) | -2.6% (inactive) | -4.66% | -1.16% | -1.31% | -2.91% | -4.59% |
| O=C(NCC1CCCCC1)c1cc(-c2cc(Cl)cc(Cl)c2)c2nncn2n1 | -5.12% (inactive) | -8.77% | -5.46% | -7.54% | -13.3% | -2.36% |
| O=C(NCc1ccc(Cl)cc1)c1cc(-c2ccc[nH]2)n[nH]1 | -7.05% (inactive) | -26.5% | -7.92% | -7.72% | -8.3% | 2.91% |
| Clc1cc(NCc2ccccn2)n2nccc2n1 | -4.71% (inactive) | -11.1% | -2.25% | -0.734% | -13.1% | 6.59% |
| COc1cc(NC(=O)Nc2cccc(CNC(=O)O[C@H]3CCOC3)c2)ccc1-c1cnco1 | -2.73% (active) | -16.2% | 1.61% | -89.1% | -22.8% | -6.4% |
| CCCCCCc1cc2c(-c3ccccc3)cc(=O)oc2cc1OCC(N)=O | -7.58% (inactive) | -9.86% | 1.37% | -0.051% | -9% | -8.85% |
| CCOC(=O)c1cc2n(n1)CC(C)(C(=O)NCc1ccccc1)N(CCCc1ccccc1)C2=O (configuration not stated) | -0.428% (inactive) | 1.98% | 0% | 4.53% | -4.41% | 0.451% |
| C=C1C(=O)O[C@@H]2C[C@@]3(C)CCCC(=C)[C@]3(O)C[C@H]12 | 6.75% (inactive) | 1.89% | 5.34% | 6.01% | -3.59% | 7.18% |
| C=C(C)Cn1c(=O)[nH]c2ccccc21 | 7.05% (inactive) | -1.89% | 0% | 7.74% | 13.6% | 4.12% |
| Cn1nccc1C(=O)NC1CCCN(c2cc(N3CCCC3)ncn2)C1 (configuration not stated) | -8.51% (inactive) | -8.51% | -10.5% | -21.6% | -17.7% | -11.9% |
